In PubChem BioAssay AID1159580 (chemical genetic matrix, 2015):
About 2,000 (36%) of roughly 5,500 compounds were called active. Roughly 18% stayed inconclusive and do not appear here. Rule as the data show it: active = normalized growth mostly below about 0.91 (no sharp cut-off); inconclusive = no clear call, values can overlap the other calls; inactive = mostly above about 0.92. This is one part of the list.

Assay: chemical genetic growth profiling, strain panel (AID 1159580);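 also: tested at 20 µM; growth read once vehicle control cultures reached saturation at 30 °C; 1 = growth at the plate median or of vehicle wells; lower values mean less growth of the strain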
Conditions: S. cerevisiae deletion strains, growth OD
[1] = locus YGR078C, strain PAC10, active compounds read low
[2] = locus YJL095W, strain BCK1, active compounds read low
[3] = locus YMR307W, strain GAS1, active compounds read low
[4] = locus YPL055C, strain LGE1, active compounds read low

Measured: normalized growth

C=C(C)/C=C1/C=CC(=O)C(C)=C1
active: locus YBR021W, strain FUR4, active compounds read low 0.466 | locus YCL029C, strain bik1, active compounds read low 0.611 | locus YDL035C, strain GPR1, active compounds read low 0.185 | locus YDL074C, strain BRE1, active compounds read low 0.26 | locus YDL101C, strain DUN1, active compounds read low 0.803 | locus YDL185W, strain tfp1, active compounds read low 0.06 | locus YDL192W, strain arf1, active compounds read low 0.0749 | locus YDR101C, strain arx1, active compounds read low 0.613 | locus YDR162C, strain NBP2, active compounds read low 0.208 | locus YDR318W, strain mcm21, active compounds read low 0.0733 | locus YDR388W, active compounds read low 0.544 | locus YDR502C, strain sam2, active compounds read low 0.0764 | locus YEL061C, strain CIN8, active compounds read low 0.288 | locus YER110C, active compounds read low 0.472 | locus YER155C, strain BEM2, active compounds read low 0.27 | locus YER167W, strain BCK2, active compounds read low 0.151 | locus YGL078C, strain dbp3, active compounds read low 0.0621 | locus YGL086W, strain mad1, active compounds read low 0.0823 | locus YGL248W, strain PDE1, active compounds read low 0.152 | [1] 0.097 | locus YGR135W, strain pre9, active compounds read low 0.129 | locus YGR252W, strain gcn5, active compounds read low 0.264 | locus YHR079C, strain IRE1 (second series), active compounds read low 0.687 | locus YHR094C, strain hxt1, active compounds read low 0.088 | locus YHR129C, strain ARP1, active compounds read low 0.107 | locus YHR200W, strain rpn10, active compounds read low 0.27 | locus YIL066C, strain RNR3, active compounds read low 0.458 | locus YIL073C, strain SPO22, active compounds read low 0.179 | locus YIL125W, strain kgd1, active compounds read low 0.0607 | locus YIR030C, strain dcg1, active compounds read low 0.42 | [2] 0.375 | locus YJL134W, strain LCB3, active compounds read low 0.183 | locus YJL168C, strain set2, active compounds read low 0.203 | locus YJL187C, strain SWE1 (second series), active compounds read low 0.636 | locus YKL068W, active compounds read low 0.0579 | locus YKL085W, strain MDH1 (second series), active compounds read low 0.0777 | locus YKL085W, strain MDH1, active compounds read low 0.0777 | locus YKL190W, strain CNB1, active compounds read low 0.198 | locus YKR001C, strain vps1, active compounds read low 0.0676 | locus YLR039C, strain RIC1, active compounds read low 0.166 | locus YLR058C, strain SHM2, active compounds read low 0.755 | locus YLR102C, strain apc9, active compounds read low 0.0756 | locus YLR262C, strain YPT6, active compounds read low 0.152 | locus YLR268W, strain sec22, active compounds read low 0.076 | locus YLR330W, strain CHS5, active compounds read low 0.0909 | locus YLR371W, strain rom2, active compounds read low 0.0908 | locus YLR418C, strain cdc73, active compounds read low 0.116 | locus YML016C, strain PPZ1, active compounds read low 0.228 | locus YML032C, strain rad52, active compounds read low 0.7 | locus YML124C, strain tub3, active compounds read low 0.174 | locus YMR078C, strain ctf18, active compounds read low 0.0861 | locus YMR223W, strain ubp8, active compounds read low 0.108 | [3] 0.147 | locus YNL067W, strain RPL9B, active compounds read low 0.0907 | locus YNL128W, strain TEP1, active compounds read low 0.229 | locus YNL233W, strain BNI4, active compounds read low 0.188 | locus YNL250W, strain rad50, active compounds read low 0.0988 | locus YNL271C, strain bni1, active compounds read low 0.0645 | locus YNL298W, strain CLA4, active compounds read low 0.06 | locus YNL307C, strain MCK1, active compounds read low 0.0748 | locus YNR052C, strain pop2, active compounds read low 0.748 | locus YOL006C, strain TOP1, active compounds read low 0.202 | locus YOL147C, strain pex11, active compounds read low 0.464 | locus YOR061W, strain CKA2, active compounds read low 0.449 | locus YOR069W, strain VPS5, active compounds read low 0.0688 | locus YOR136W, strain idh2, active compounds read low 0.106 | locus YOR144C, strain elg1, active compounds read low 0.646 | locus YOR184W, strain ser1, active compounds read low 0.0806 | locus YOR316C, strain cot1, active compounds read low 0.0831 | [4] 0.103 | locus YPR119W, strain clb2, active compounds read low 0.0703 | locus YPR141C, strain kar3, active compounds read low 0.0832 | locus YPR163C, strain tif3, active compounds read low 0.0853 | locus YPR167C, strain met16, active compounds read low 0.0692 | strain wtn01, active compounds read low 0.0763
inactive: locus YBR229C, strain ROT2, active compounds read low 0.99 | locus YOL012C, strain htz1 0.247

CCOC(=O)c1ncn2c1CN(C)C(=O)c1cc(F)ccc1-2
inactive: locus YAL013W, strain DEP1, active compounds read low 0.994 | locus YAL021C, strain ccr4, active compounds read low 1.01 | locus YAL026C, strain drs2, active compounds read low 1.02 | locus YAL030W, strain snc1, active compounds read low 1.02 | locus YAL040C, strain CLN3, active compounds read low 1 | locus YBL061C, strain skt5, active compounds read low 1.01 | locus YBR009C, strain hhf1, active compounds read low 1.03 | locus YBR023C, strain chs3, active compounds read low 1.02 | locus YBR171W, strain sec66, active compounds read low 1.02 | locus YBR231C, strain swc5, active compounds read low 1.02 | locus YBR279W, strain paf1, active compounds read low 1.01 | locus YCL011C, strain gbp2, active compounds read low 1.01 | locus YCL016C, strain dcc1, active compounds read low 1.02 | locus YCL061C, strain MRC1 (second series), active compounds read low 1 | locus YCL061C, strain MRC1, active compounds read low 1.02 | locus YCL069W, strain vba3, active compounds read low 1.01 | locus YCR088W, strain abp1, active compounds read low 1.02 | locus YDL005C, strain med2, active compounds read low 1.02 | locus YDL040C, strain nat1, active compounds read low 1.02 | locus YDR001C, strain nth1, active compounds read low 1.02 | locus YDR069C, strain doa4, active compounds read low 1.03 | locus YDR137W, strain rgp1, active compounds read low 1 | locus YDR150W, strain NUM1, active compounds read low 1.01 | locus YDR159W, strain sac3, active compounds read low 1.03 | locus YDR195W, strain ref2 1.02 | locus YDR297W, strain sur2, active compounds read low 1.01 | locus YDR334W, strain swr1, active compounds read low 1.02 | locus YDR335W, strain msn5, active compounds read low 1.02 | locus YDR363W, strain ESC2, active compounds read low 0.997 | locus YDR392W, strain spt3, active compounds read low 0.994 | locus YEL003W, strain gim4, active compounds read low 1.02 | locus YEL037C, strain rad23, active compounds read low 1.01 | locus YEL061C, strain CIN8 (second series), active compounds read low 1.02 | locus YER002W, strain NOP16, active compounds read low 0.993 | locus YER015W, strain faa2, active compounds read low 1.01 | locus YER016W, strain bim1, active compounds read low 1.01 | locus YER111C, strain swi4, active compounds read low 1.01 | locus YER155C, strain BEM2 (second series), active compounds read low 1.01 | locus YFR010W, strain ubp6, active compounds read low 1.02 | locus YGL167C, strain pmr1, active compounds read low 1.03 | locus YGL173C, strain kem1, active compounds read low 1.02 | locus YGL227W, strain vid30, active compounds read low 1.02 | locus YGL240W, strain doc1, active compounds read low 1.04 | locus YGL253W, strain hxk2, active compounds read low 1.02 | [1] 1.01 | locus YHR013C, strain ard1, active compounds read low 1.03 | locus YHR027C, strain rpn1, active compounds read low 1.01 | locus YHR030C, strain SLT2, active compounds read low 0.986 | locus YHR079C, strain IRE1, active compounds read low 0.997 | locus YHR142W, strain chs7, active compounds read low 0.972 | locus YJL092W, strain hpr5, active compounds read low 1.02 | locus YJL095W, strain BCK1 (second series), active compounds read low 1.02 | [2] 0.997 | locus YJL115W, strain asf1, active compounds read low 1.02 | locus YJL129C, strain trk1, active compounds read low 1.01 | locus YJL154C, strain vps35, active compounds read low 1.02 | locus YJL164C, strain tpk1, active compounds read low 1.02 | locus YJL166W, strain qcr8, active compounds read low 1.03 | locus YJL187C, strain SWE1, active compounds read low 1.02 | locus YJR066W, strain TOR1, active compounds read low 0.93 | locus YJR075W, strain HOC1, active compounds read low 1 | locus YKL160W, strain elf1, active compounds read low 1.01 | locus YKR026C, strain gcn3, active compounds read low 1.01 | locus YKR091W, strain srl3, active compounds read low 1.01 | locus YLL001W, strain dnm1, active compounds read low 1.01 | locus YLL026W, active compounds read low 1.02 | locus YLL041C, strain sdh2, active compounds read low 1.02 | locus YLR027C, strain aat2, active compounds read low 1.02 | locus YLR113W, strain HOG1, active compounds read low 1.01 | locus YLR221C, strain rsa3, active compounds read low 1.02 | locus YLR258W, strain gsy2, active compounds read low 1.02 | locus YLR262C, strain YPT6 (second series), active compounds read low 1.02 | locus YLR320W, strain mms22, active compounds read low 1.03 | locus YLR342W, strain FKS1, active compounds read low 1.02 | locus YLR357W, strain rsc2, active compounds read low 1.03 | locus YLR370C, strain arc18, active compounds read low 1.02 | locus YLR384C, strain iki3, active compounds read low 1.02 | locus YML120C, strain ndi1, active compounds read low 1 | locus YMR058W, strain fet3, active compounds read low 1.02 | locus YMR125W, strain sto1, active compounds read low 1.03 | locus YMR129W, active compounds read low 1.01 | locus YMR205C, strain PFK2, active compounds read low 1.03 | locus YMR231W, strain pep5, active compounds read low 1.01 | [3] 0.985 | locus YNL071W, strain lat1, active compounds read low 1.01 | locus YNL175C, strain NOP13, active compounds read low 0.999 | locus YNL183C, strain NPR1, active compounds read low 0.938 | locus YNL197C, strain WHI3, active compounds read low 0.999 | locus YNL209W, strain ssb2, active compounds read low 1.02 | locus YNL224C, strain SQS1, active compounds read low 1 | locus YNL248C, strain rpa49, active compounds read low 0.992 | locus YNL322C, strain KRE1 (second series), active compounds read low 1.01 | locus YNR049C, strain mso1, active compounds read low 1.02 | locus YOR001W, strain rrp6, active compounds read low 1.01 | locus YOR070C, strain gyp1, active compounds read low 1.02 | locus YOR080W, strain dia2, active compounds read low 1.02 | locus YOR083W, strain WHI5 (second series), active compounds read low 1.03 | locus YOR083W, strain WHI5, active compounds read low 0.997 | locus YOR106W, strain vam3, active compounds read low 1.01 | locus YOR231W, strain MKK1, active compounds read low 0.983 | locus YOR265W, strain rbl2, active compounds read low 1.02 | locus YOR270C, strain vph1, active compounds read low 1.02 | locus YOR290C, strain snf2, active compounds read low 1.01 | locus YPL051W, strain arl3, active compounds read low 1.01 | [4] 1.01 | locus YPL078C, strain atp4, active compounds read low 1 | locus YPL106C, strain sse1, active compounds read low 1.04 | locus YPL240C, strain hsp82, active compounds read low 1 | locus YPL256C, strain CLN2, active compounds read low 0.973
